Assay [1] is described as follows: qHTS assay to identify small molecule antagonists of the estrogen related receptor (ERR) signaling pathway - cell viability counter screen (AID 1224818). Note: series mostly up to about 46 µM. Summed up: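 Compounds dissolved in DMSO were applied to ERR cells seeded at 2,000 per well 6 h earlier. Cell viability followed 17.5 h later via 30-min CellTiter-Fluor fluorescence.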
For orientation: qHTS replaces the single test concentration by a dilution series.

A short description of assay [2]: qHTS assay to identify small molecule agonists of the estrogen related receptor (ERR) signaling pathway (AID 1224820). Summed up: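 After 6 h plating (2,000 cells/well) and 18 h compound treatment at 37 C, ERR cells were lysed with One-Glo and luminescence read after 30 min at room temperature.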
In assay [3] the test system is estrogen-related receptor alpha (ERRalpha) with PGC-1alpha coactivator, human. The assay is described as follows: qHTS assay to identify small molecule antagonists of the estrogen related receptor signaling pathway with the pleiotropic PPARgamma coactivator (PGC) (AID 1224821; calls by dose curve; note: nearly all actives have a fitted effect of over 50% in size; note: potency is the fitted concentration of half-maximal effect). The method, boiled down: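 Luminescence from One-Glo luciferase reagent (30 min, room temperature) measured after 18 h compound treatment at 37 °C. Cells carry the PGC/ERR reporter and were seeded 6 h prior to dosing.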

A short description of assay [4]: qHTS assay to identify small molecule antagonists of the estrogen related receptor signaling pathway with the pleiotropic PPARgamma coactivator (PGC) cell viability counter screen (AID 1224822; note: series mostly up to about 46 µM). Summed up:
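Counter screen for cell viability: PGC/ERR cells, 6 h pre-incubation after plating, 17.5 h compound exposure at 37 C, fluorescence from CellTiter-Fluor after 30 min.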

Assay [5] in a line: qHTS assay to identify small molecule agonists of the estrogen related receptor signaling pathway with the pleiotropic PPARgamma coactivator (PGC) (AID 1224823). Note: potency is the fitted concentration of half-maximal effect. Summed up: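 Luminescence from One-Glo reagent (30 min, room temperature) was read after 18 h compound treatment at 37 C of PGC/ERR cells plated 6 h beforehand; compounds delivered in DMSO by pin tool.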

The structures appear in SMILES notation. Records with an inconclusive call do not appear. Calls of active or inactive are those of the source. Unless noted, calls come from the whole dose curve; as a rule, active = well fitted curve in the direction sought with a large enough effect in the repeat runs; inconclusive = weak or mixed curves; inactive = no such curve, though single readings can be large; an effect the other way counts as inactive or inconclusive.

Our source for the Potency values is PubChem BioAssay (Tox21).

`c1ccc2c(c1)CC(N1CCN(c3cccc4c3OCCO4)CC1)C2`: the Potency result in assay [1], in assay [2], in assay [3], in assay [4] and in assay [5] was “inactive” in each case.
Consider `OCc1ccc(-c2nn(Cc3ccccc3)c3ccccc23)o1`, for which the Potency entry in assay [1], in assay [2], in assay [3], in assay [4] and in assay [5] was “inactive” in each case.
Take `CN1CCC2(CCN3CCc4c(oc5ccccc45)C3C2)N(C)C1=O` (stereo not given): the Potency entry in assay [1], in assay [2], in assay [3], in assay [4] and in assay [5] was “inactive” each time.
For the compound `COc1cccc(OC)c1OCCNCC1CSc2ccccc2O1` (stereo not given), the Potency result in assay [1], in assay [2], in assay [3], in assay [4] and in assay [5] was “inactive” throughout.
For the compound `N=C(N)SCCN`, the Potency result in assay [1], in assay [2], in assay [3], in assay [4] and in assay [5] was “inactive” each time.
On to `Nc1nc(Cl)nc2c1ncn2[C@@H]1O[C@H](COP(=O)(O)OP(=O)(O)OP(=O)(O)O)C(O)[C@H]1O` (stereo not given in full), for which the Potency result in assay [1], in assay [2], in assay [3] and in assay [4] was “inactive” in each case. Besides, the Potency in assay [5] was 1.33 µM (active).
`COC(=O)C(N)Cc1ccc(Cl)cc1` (stereo not given): the Potency result in assay [1], in assay [2], in assay [3], in assay [4] and in assay [5] was “inactive” throughout.
Consider `O=c1[nH]c(=S)[nH]c(-c2ccccc2)c1Cc1c(O)ccc2ccccc12`, for which the Potency result in assay [1], in assay [2], in assay [3], in assay [4] and in assay [5] was “inactive” each time.
With `OCC1O[C@H](O)C(Cl)C(O)C1O` (stereo not given in full), the Potency entry in assay [1], in assay [2], in assay [3], in assay [4] and in assay [5] was “inactive” each time.
As to `OC[C@H]1O[C@@H](n2cnc3cncnc32)[C@H](O)[C@@H]1O`, the Potency entry in assay [1], in assay [2], in assay [4] and in assay [5] was “inactive” throughout. The Potency in assay [3] was 15 µM (active).
For `CCN1C(=O)C=CC1=O`, the Potency result in assay [1], in assay [2], in assay [3], in assay [4] and in assay [5] was “inactive” throughout.
Turning to `Cc1nn(-c2ccccc2)c(C)c1/C=N/N1CCN(Cc2ccccc2)CC1`, the Potency entry in assay [1], in assay [2], in assay [3], in assay [4] and in assay [5] was “inactive” in each case.
